In PubChem BioAssay AID1502 (Sanford-Burnham Center for Chemical Genomics, 2009) one finds inhibition data, which are given here for 27 compounds.

Some of the results follow. Activity calls are given as the source filed them. No stated cut-off is given here; in the data, active means inhibition above about 40%; inactive means the rest.

Runt-related transcription factor 1 (Homo sapiens) + Core-binding factor subunit beta (Homo sapiens), sequence (Q01196 whole entry, looked up, the tested form may be a part): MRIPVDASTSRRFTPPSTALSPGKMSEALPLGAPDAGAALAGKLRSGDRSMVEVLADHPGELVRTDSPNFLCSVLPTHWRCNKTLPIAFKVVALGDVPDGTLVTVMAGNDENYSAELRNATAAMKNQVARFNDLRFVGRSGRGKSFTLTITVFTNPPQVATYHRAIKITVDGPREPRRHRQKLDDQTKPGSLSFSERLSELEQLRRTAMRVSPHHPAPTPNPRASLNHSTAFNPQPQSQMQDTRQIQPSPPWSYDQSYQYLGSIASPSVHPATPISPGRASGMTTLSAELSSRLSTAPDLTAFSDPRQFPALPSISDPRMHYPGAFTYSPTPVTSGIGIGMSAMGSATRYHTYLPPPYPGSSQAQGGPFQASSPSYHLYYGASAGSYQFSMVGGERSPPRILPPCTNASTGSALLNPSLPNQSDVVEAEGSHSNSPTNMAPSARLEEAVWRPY
Runt-related transcription factor 1 (Homo sapiens) + Core-binding factor subunit beta (Homo sapiens), sequence (Q13951 whole entry, looked up, the tested form may be a part): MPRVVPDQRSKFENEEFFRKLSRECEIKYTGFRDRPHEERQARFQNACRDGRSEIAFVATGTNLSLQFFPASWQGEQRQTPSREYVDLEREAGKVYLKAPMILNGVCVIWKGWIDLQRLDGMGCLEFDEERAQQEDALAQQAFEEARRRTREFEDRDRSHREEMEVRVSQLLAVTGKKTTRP

This assay concerns the target Runt-related transcription factor 1 (Homo sapiens) + Core-binding factor subunit beta (Homo sapiens) (UniProt Q01196+Q13951). The assay can be described thus: inhibitors of RUNX1 Runt–CBFb binding, biochemical, TR-FRET (AID 1502). Particulars: TR-FRET RUNX1 Runt domain-CBFb binding; at 20 µM; stronger effect = higher value. In general terms: Time-resolved FRET reads energy transfer from a long-lived donor to a nearby acceptor.
For orientation: inhibition means the drop in the measured response relative to a control, in per cent. Take `Cc1cccc(-n2c(N)c(C(=O)N3CCN(C)CC3)sc2=S)c1`: the inhibition was 18.2% (inactive).

With `O=C1c2ccccc2C(Nc2ccc3c(c2)OCCO3)N1Cc1ccco1` (configuration not stated), the inhibition is 2% (inactive). In the case of `Brc1ccc(CSc2ccc(-c3ccco3)nn2)cc1` it was 73.7% (active). With `CCOC(=O)c1cc2c(=O)n3ccccc3nc2n(CC(C)C)c1=NC(=O)c1c(-c2c(F)cccc2Cl)noc1C` the figure was -8.1% (inactive); with `COCC(C)OC(=O)c1c(N)n(CCCN2CCOCC2)c2nc3ccccc3nc12` (configuration not stated), 53.2% (active). Turning to `Cc1cc(F)ccc1S(=O)(=O)Nc1ncnc2scc(-c3ccc(F)cc3)c12`, the inhibition is -13.5% (inactive). For the compound `CC(=O)Oc1ccc2c(C)c(CC(C)O)c(=O)oc2c1` (configuration not stated), the inhibition was 14% (inactive). With `CC(C)Cn1c(CCC(=O)O)ccc1-c1cccs1` the figure was 17% (inactive); with `CCCS(=O)(=O)N1CCCC(C(=O)NCc2ccco2)C1` (configuration not stated), 2.1% (inactive). In the case of `OCCN1CCN(C(=S)c2ccc(-c3ccccc3)cc2)CC1` it was 15.5% (inactive); in that of `CC(C)Oc1ccc(/C=C(\NC(=O)/C=C/c2ccco2)C(=O)NCCc2nc3ccccc3[nH]2)cc1`, -3.3% (inactive); in that of `CCN1/C(=C/C(=S)Nc2ccccc2)Sc2ccccc21`, -2.1% (inactive). With `COc1c(O)ccc2c1CN1CCc3cc4c(cc3C1C2)OCO4` (configuration not stated) the figure was 20.3% (inactive); with `COC(=O)Cn1c2ccc(C)cc2c2nc(C)sc21`, 24.5% (inactive); with `CCOc1cccc(/C=N/N2C(=O)CSC2=S)c1O`, 77.6% (active). Take `N#Cc1c(N)n(CCOC(=O)c2ccc(Cl)cc2)c2nc3ccccc3nc12`: the inhibition is 4% (inactive).

Regarding `N#CC1=C(N)Oc2cc(O)ccc2C1C1CCCCC1` (configuration not stated), the inhibition was -0.9% (inactive). In the case of `O=c1cc(CN2CCN(S(=O)(=O)/C=C/c3ccccc3)CC2)c2ccc(O)cc2o1` it was 34.5% (inactive); in that of `Cc1ccc(-c2cn3cc([N+](=O)[O-])ccc3n2)cc1`, -11.5% (inactive). With `Cc1cc(C)c2c3c(sc2n1)C(c1ccccc1)C(C#N)=C(N)O3` (configuration not stated) the figure was 1.6% (inactive); with `CCC(=O)Nc1c(S(=O)(=O)c2ccccc2)c2nc3ccccc3nc2n1Cc1ccccc1`, 62.4% (active). With `CCN1C(=O)/C(=C2/Sc3ccccc3N2CCCS(=O)(=O)O)SC1=S` the figure was 10.7% (inactive); with `CCCN1C2=C(C(=O)CCC2)C(c2ccc(O)c(Br)c2)C2=C1CCCC2=O`, 29.9% (inactive); with `COc1cccc2sc(Nc3nc(C)c(C(C)=O)s3)nc12`, 0.6% (inactive). Turning to `CC(C)(C)OC(=O)c1c(N)n(CCCN2CCCC2=O)c2nc3ccccc3nc12`, the inhibition was 34.4% (inactive). For `COc1ccc(C2C(C#N)=C(N)Oc3cc(N)ccc32)cc1OC` (configuration not stated), the inhibition was -6.8% (inactive). In the case of `O=c1[nH]c2ccccc2n2c(-c3ccccc3)nnc12`, the inhibition was 66.7% (active).
